Source: PubChem BioAssay (National Center for Advancing Translational Sciences (NCATS))
D1 agonist: activates the human D1 dopamine receptor; activation, % at 2 µM; P21728; HEK293 T-REx D1 cells, calcium flux, agonist mode; AID 504660; hit rate 1% among 360,000; in the data active = activation above about 30%
Target sequence (P21728 whole entry, looked up): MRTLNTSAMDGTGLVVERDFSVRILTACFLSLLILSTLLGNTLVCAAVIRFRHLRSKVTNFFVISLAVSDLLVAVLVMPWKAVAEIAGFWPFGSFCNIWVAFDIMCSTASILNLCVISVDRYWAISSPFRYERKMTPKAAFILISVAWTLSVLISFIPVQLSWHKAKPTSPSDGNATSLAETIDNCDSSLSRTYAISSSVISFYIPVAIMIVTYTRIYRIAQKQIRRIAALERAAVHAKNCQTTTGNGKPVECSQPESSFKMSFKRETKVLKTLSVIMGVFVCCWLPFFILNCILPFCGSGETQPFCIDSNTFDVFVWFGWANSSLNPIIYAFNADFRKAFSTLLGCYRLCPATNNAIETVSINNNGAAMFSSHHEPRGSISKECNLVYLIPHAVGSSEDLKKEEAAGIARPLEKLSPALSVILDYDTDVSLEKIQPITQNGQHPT
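Agonism was scored from calcium flux recorded over 180 s (1 read/s) after pintool compound addition, following a 10-cycle baseline. Cells were inducible force-coupled HEK293 TREx D1, plated overnight at 30 C and loaded with no-wash calcium dye.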
DRD3 antagonist: antagonists of human D3 dopamine receptor; AID 652054; hit rate 2.5% among 360,000; D3R cells, DiscoveRx beta-arrestin luminescence, antagonist mode; hits give low values; max response, negative = inhibition, %; in the data active = max response below about -50%; inconclusive = no clear call, values can overlap the other calls
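Cells plated overnight at 1500 cells/well, then exposed to library compounds with dopamine controls for 90 minutes at 37 degrees C. DiscoveRx reagent added for 30–60 minutes at room temperature; luminescence read, quantitative HTS format.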
D1 antagonist: human D1 dopamine receptor antagonism; activity change, negative = inhibition, % at 10 µM; HEK293 TREx D1 cells, calcium flux, dopamine EC80; hits give low values; hit rate 3.2% among 360,000; P21728; in the data active = activity change below about -30%
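Tetracycline-induced HEK293 T-REx cells with force-coupled D1 receptor were loaded with a no-wash calcium dye. Compound was added after a 10 s baseline and read kinetically for 180 s; EC80 dopamine was then added and calcium flux followed another 180 s.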
D1 potentiator: human D1 dopamine receptor positive modulation; potentiation, % at 10 µM; hit rate 0.036% among 360,000; HEK293 TREx D1 cells, calcium flux, dopamine EC20 potentiation; in the data active = potentiation above about 30%
DRD3 agonist: D3 dopamine receptor (human) agonism; hit rate 0.58% among 410,000; max activation, %; D3R DiscoveRx beta-arrestin cells, luminescence, 90 min; AID 652048; in the data active = max activation above about 30%
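Agonist mode: compounds and dopamine controls were applied to plated cells for 90 min at 37 degrees C after an overnight attachment at 1500 cells/well. Luminescent read-out followed 30 - 60 minutes at room temperature with DiscoveRx detection reagent.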
Of the large screens only hits and unclear results are named; the others gave an inactive call; ! = repeats disagree. Compounds with a hit are over-represented: about 6% of the library has one in this group of screens.

COc1ccc(NC(=S)NCc2ccc(F)cc2)c(OC)c1	D1 antagonist -31
O=[S+]([O-])(c1c(F)cccc1F)N1CCN([S+](=O)([O-])c2c(F)c(F)c(F)c(F)c2F)CC1	none (no result: DRD3 antagonist, DRD3 agonist)
Cc1cccc(Nc2cc(C)c3c(O)cccc3n2)c1C	D1 antagonist -92
CCN1/C(=C/c2ccc3cc(C)ccc3[n+]2CC)Sc2cc(C)c(C)cc21	none
CCOc1ccc(OCCC(=O)OCC(=O)Nc2ccc3c(c2)OCO3)cc1	D1 antagonist -53
CC(C)Oc1ccc(CNC(=O)CCCn2c(=O)c3cccn3c3ccccc32)cc1	none (no result: DRD3 antagonist)
CCOc1ccccc1N(C)C(=O)Cn1cnc2onc(-c3ccc(F)cc3)c2c1=O	D1 antagonist -31 (no result: DRD3 antagonist)
O=C(CO/N=C1\CCCc2nonc21)Nc1ccc(Br)cc1	DRD3 antagonist -83
C1=C(c2ccccc2)CCN(c2nc3ccccc3n3cnnc23)C1	DRD3 antagonist -70.5
COc1cc(CCCN2C(=O)C(=O)NC[C@@H]2C(C)O)cc(OC)c1OC (stereo partly drawn)	D1 antagonist -37
CCOC(=O)N1CCN(S(=O)(=O)c2ccc(OC)c(OC)c2)CC1	none
O=C(O)c1cc(NS(=O)(=O)c2ccc(N3CCCCC3)c([N+](=O)[O-])c2)cc(C(=O)O)c1	DRD3 antagonist inconclusive
O=C(O)Cn1cc(/C=N/NC(=O)c2cc3cc(Br)ccc3o2)c2ccccc21	D1 antagonist -33
CC1=Nc2ccccc2/C1=C/c1sc(=N)n(-c2nccs2)c1O	D1 agonist 58.0, DRD3 antagonist -96.1
c1ccc(SCCN2CCc3ccccc3C2)cc1	DRD3 antagonist -91, D1 antagonist -73
CC(=O)c1cccc(NC(=O)CSCc2ccccc2)c1	DRD3 antagonist -79
CC(C)n1cc(CN2CCC(C(=O)Nc3ccc(Oc4ccccc4F)cc3)CC2)cn1	D1 agonist 104.6, DRD3 antagonist -60.8, D1 antagonist -62.3
CN(CC(=O)Nc1ccc(Cl)cc1)C(=O)c1cccc(S(=O)(=O)NCc2ccccc2)c1	DRD3 antagonist -64.2
O=C1COc2ccc(C(=O)COC(=O)CCSc3ccccc3)cc2N1	D1 antagonist -30.7
O=C(CCCN1CCN2CCCC2C1)c1ccc(F)cc1 (stereo not drawn)	none (no result: D1 agonist, DRD3 antagonist, D1 antagonist, D1 potentiator)
O=c1[nH]c(-c2ccccn2)nc(C(F)(F)F)c1Br	none
COc1ccc(N2CCN(S(=O)(=O)c3c(C)nc4sc(C)cn4c3=O)CC2)cc1	none (no result: DRD3 antagonist)
Cc1ccc(C)c(N2CCN(C3(c4ccccc4)C(=O)c4ccccc4C3=O)CC2)c1	none (no result: DRD3 antagonist)
CCCNC(=O)OCCC12CC3CC(CC(C3)C1)C2	D1 agonist 33
CCSc1nc2ccccc2n1C(=O)/C=C\c1ccc(OC)c(OC)c1	DRD3 antagonist -54
Oc1ccc(C[C@H]2CN([C@@H](Cc3ccc(O)cc3)CN3CCC[C@@H]3CN3C(=S)NC[C@@H]3Cc3ccccc3)C(=S)N2CCc2ccccc2)cc1	DRD3 antagonist -52.5 (no result: D1 agonist, D1 antagonist, D1 potentiator)
CC1CCN(CCCNC(=O)c2cc3sccc3n2C)CC1	DRD3 antagonist -85.8
O=C1c2cccc3cccc(c23)C(=O)N1CC1CCN(CC(O)COc2ccc3ccccc3c2)CC1 (stereo not drawn)	DRD3 antagonist inconclusive
O=C(O)C1CCCCC1C(=O)OCCCCOC(=O)C1CCCCC1C(=O)O (stereo not drawn)	D1 antagonist -31
CC(=O)Nc1ccc(S(=O)(=O)NNC(=O)COc2ccc(C)cc2)cc1	D1 antagonist -33
CCC(C(=O)Nc1ccc(F)cc1F)n1nc(-c2ccccc2)c2c(c1=O)CCCC2 (stereo not drawn)	none (no result: DRD3 antagonist)
CCOc1ccc(N2CC(C(=O)Nc3ccccn3)CC2=O)cc1 (stereo not drawn)	D1 antagonist -36.2
O=C(NCc1cc(Cl)cc(Cl)c1)c1ccc2sc([C@H]3C[C@H](O)[C@@H](CO)O3)nc2c1	none (no result: D1 agonist, D1 antagonist, D1 potentiator)
COC(=O)c1cc2sccc2n1CC(=O)Nc1ccc(OC)c(OC)c1	none (no result: DRD3 antagonist)
COc1ccc(C[C@H]2CN3C(=NC[C@@H]3Cc3ccccc3)N2CCNC(=O)c2ccc(C)c(Br)c2)cc1	DRD3 antagonist -99.7
O=S(=O)(c1ccc(S(=O)(=O)N2CCCC2)cc1)N1CCCCCC1	D1 antagonist -39.1
O=C(CN1C(=O)C2C3C=CC(C3)C2C1=O)OCC(=O)c1ccc(Cl)c([N+](=O)[O-])c1 (stereo not drawn)	DRD3 antagonist -69.5 (no result: D1 agonist, D1 antagonist, D1 potentiator)
NC(=O)c1ccccc1NC(=O)C1CCCO1 (stereo not drawn)	none
O=C1C(Br)=C(c2ccccc2)C(c2ccccc2)=C1c1ccccc1	DRD3 antagonist inconclusive (no result: D1 agonist, D1 antagonist, D1 potentiator)
CCC(=O)NC(c1ccc(Br)o1)c1cc(Cl)c2cccnc2c1O (stereo not drawn)	D1 agonist 88.8 (no result: DRD3 antagonist, DRD3 agonist)
O=C(NCC(c1ccco1)N1CCCC1)c1sc2ccccc2c1Cl (stereo not drawn)	none
COc1ccccc1N1CCN(CCCNC(=O)c2cnn(-c3ccc(C)c(C)c3)c2C2CCN(C(=O)OC(C)(C)C)CC2)CC1	none (no result: DRD3 antagonist)
CSc1ncc(CN2CCCCC2C(=O)Nc2ccc(Oc3ccccc3)nc2)cn1 (stereo not drawn)	D1 antagonist -31.3
CCOc1c(OC(C)=O)ccc(/C=C2\N=C(SCC)SC2=O)c1[N+](=O)[O-]	DRD3 antagonist -70
COc1ccc(C(c2nnnn2Cc2cccs2)N2CCN(c3ccccc3F)CC2)cc1OC (stereo not drawn)	DRD3 antagonist -81.5
CCC(=O)C1=C(c2cccc([N+](=O)[O-])c2)N(C(=O)CC)n2c(nnc2-c2ccccc2)S1	none (no result: DRD3 antagonist, D1 antagonist)
CC1CC(C)CN(c2ccc([N+](=O)[O-])nc2)C1 (stereo not drawn)	none
CCOC(=O)C1CCCN(c2ncnc3c2cnn3-c2ccc(C)c(Cl)c2)C1 (stereo not drawn)	D1 antagonist -34 (no result: DRD3 antagonist)
Cc1ccc(-c2noc(CCCC(=O)N3CCOCC3)n2)cc1	none
COCCNC(=O)c1c(N)n(-c2ccccc2)c2nc3ccccc3nc12	none
CN(C)/N=C/c1ccc(Sc2ccccc2[N+](=O)[O-])o1	D1 antagonist -33
Cc1ccc(CNC(=O)c2c(C)oc3ncnc(N4CCOCC4)c23)cc1	none (no result: DRD3 antagonist)
O=C(NCC(c1ccco1)N1CCCCC1)c1ccc(S(=O)(=O)Nc2ccccc2)cc1 (stereo not drawn)	none
COc1ccc(Oc2c(O)c3ccccc3n(C)c2=O)cc1	D1 antagonist -45
O=C(NCc1nc2ccccc2[nH]1)C1=C[C@H](C2CCCCC2)C[C@H](OCc2ccc(CO)cc2)O1	DRD3 agonist 41
CN(C)c1ccc(/C=C/c2ccc3c4ccccc4ccc3[n+]2-c2ccccc2)cc1	D1 antagonist -33
O=C(Nc1ccc(Cl)cc1Cl)c1cc(S(=O)(=O)N2CCC3(CC2)OCCO3)ccc1F	D1 antagonist -40.9 (no result: DRD3 antagonist)
CCc1ccccc1NC(=O)NC1CC2CCC(C1)N2Cc1ccco1 (stereo not drawn)	DRD3 antagonist inconclusive
CC(C)c1ccc(CNCCSc2nnnn2-c2ccccc2)cc1	D1 agonist 56 (no result: DRD3 antagonist)
O=C(Nc1ccccc1C(=O)O)c1ccc(Cl)c(S(=O)(=O)N2CCOCC2)c1	none
O=C(Nc1nc2c(s1)CN(Cc1ccccc1)CC2)C1CCC1	none
Cc1ccc2c(c1)cc1c(=O)n(CC(=O)NCc3ccco3)nc(C)n12	none (no result: DRD3 antagonist)
CC1CC(C)CN(CCOc2cccc(Cl)c2Cl)C1 (stereo not drawn)	DRD3 antagonist -71, D1 antagonist -35
COCCn1c(SCC(=O)c2ccc(C)cc2C)nc2cc(C(=O)NC3CCCC3)ccc2c1=O	none (no result: DRD3 antagonist)
C#CC[N+]1(CC#Cc2ccc(C#CC[N+]3(CC#C)CCOCC3)cc2)CCOCC1	D1 antagonist -81
Cc1ccc(C(C)(C)c2ccc(C)cc2)cc1	none (no result: D1 agonist, DRD3 antagonist, D1 antagonist, D1 potentiator)
